# Data reported in PubChem BioAssay.
# Values without a mark were called inactive. Some of the results follow. Calls of active or inactive are those of the source. Cut-off read from the data, not from the text of the source, unless noted: active = inhibition above about 30%; inactive = the rest.
# Key:
# [1] = target: Neuropeptide Y receptor type 2 (Homo sapiens) (UniProt P49146); assay: human Y2 receptor positive modulation or activation – cell-based, confirmation (AID 1539; in the data active = activation above about 33%); conditions: cell-based NPY-Y2 potentiator/agonist assay; at 3.6 µM; active compounds read high
# Sequence of Neuropeptide Y receptor type 2 (Homo sapiens) (P49146 whole entry, looked up): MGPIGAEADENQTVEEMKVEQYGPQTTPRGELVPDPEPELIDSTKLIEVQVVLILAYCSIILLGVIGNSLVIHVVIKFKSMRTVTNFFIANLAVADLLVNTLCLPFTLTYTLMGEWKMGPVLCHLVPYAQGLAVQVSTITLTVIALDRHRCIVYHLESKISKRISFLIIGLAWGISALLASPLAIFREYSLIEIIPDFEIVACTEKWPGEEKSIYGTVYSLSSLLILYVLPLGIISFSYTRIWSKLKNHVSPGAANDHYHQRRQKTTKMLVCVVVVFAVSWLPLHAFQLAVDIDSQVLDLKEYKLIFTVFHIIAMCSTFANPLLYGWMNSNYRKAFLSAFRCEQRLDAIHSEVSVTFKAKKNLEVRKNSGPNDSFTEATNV
# [2] = target: Neuropeptide Y receptor type 1 (Homo sapiens) (UniProt P25929); assay: human Y1 receptor positive modulation or activation – cell-based, fluorescence, counter-screen for NPY-Y2 potentiator project (AID 1651; in the data active = activation above about 45%;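 note: cells stimulated with submaximal NPY then isoproterenol with phosphodiesterase inhibitor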); conditions: Y1 HEK293-CNG cells, membrane potential fluorescence; at 3.6 µM; active compounds read high
# Sequence of Neuropeptide Y receptor type 1 (Homo sapiens) (P25929 whole entry, looked up): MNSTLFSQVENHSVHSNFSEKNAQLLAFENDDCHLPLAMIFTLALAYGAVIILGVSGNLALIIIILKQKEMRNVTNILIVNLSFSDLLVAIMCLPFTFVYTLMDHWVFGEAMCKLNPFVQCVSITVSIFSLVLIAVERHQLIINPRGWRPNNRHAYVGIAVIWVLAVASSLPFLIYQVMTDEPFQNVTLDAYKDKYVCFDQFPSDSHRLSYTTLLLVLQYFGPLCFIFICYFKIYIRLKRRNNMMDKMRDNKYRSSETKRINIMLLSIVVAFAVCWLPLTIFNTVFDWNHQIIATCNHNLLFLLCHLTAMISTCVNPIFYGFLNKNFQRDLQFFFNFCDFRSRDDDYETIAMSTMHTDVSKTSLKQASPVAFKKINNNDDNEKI
# [3] = target: Neuropeptide Y receptor type 1 (Homo sapiens) (UniProt P25929); assay: human Y1 receptor agonism, CNGC membrane potential – cell-based, fluorescence, selectivity assay for NPY-Y2 potentiator project (AID 1702;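 active = activation above the mean of DMSO-only control wells plus 3 SD, cut at about 18% in these data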;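 note: cells stimulated with 1 µM isoproterenol plus the PDE inhibitor Ro 20-1724; 0% = isoproterenol with DMSO and no NPY and 100% = 40 nM NPY; Y1 agonists lower the membrane potential dye signal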); conditions: HEK293 Y1-CNGC, at 3.6 µM, active compounds read high
# [4] = blockers of isoproterenol-driven CNG channel signal – cell-based, HEK293-CNG parental, membrane potential fluorescence, counter-screen for NPY-Y2 potentiator project (AID 1703;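 active = inhibition above the control-well mean plus 3 SD of those wells, cut at about 22% in these data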;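 note: 0% = DMSO with isoproterenol and 100% = DMSO without isoproterenol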); conditions: isoproterenol cAMP, at 3.6 µM, active compounds read high
# [5] = target: Neuropeptide Y receptor type 2 (Homo sapiens) (UniProt P49146); assay: agonism at human Y2 receptor without NPY – cell-based, fluorescence, counter-screen for NPY-Y2 potentiator project (AID 1710;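 active = activation above the mean of solvent-only control wells plus 3 SD, cut at about 10% in these data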;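 note: cells stimulated by isoproterenol with no NPY added so direct agonism is tested; 0% = DMSO with isoproterenol alone and 100% = NPY at EC100 plus isoproterenol; agonism lowers probe fluorescence through less cAMP and CNG channel opening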); conditions: HEK293 Y2/CNGC cells, membrane potential fluorescence, agonist mode; at 3.6 µM; active compounds read high
# [6] = reduced OD of T4-infected AddAB+ E. coli – absorbance, E. coli V3065, T4 phage, triplicate, AddAB inhibitor project, confirmation (AID 488942;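 active = mean inhibition above a set limit taken from the earlier primary screen, cut at about 13% in these data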;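 note: higher means less bacterial growth since AddAB block lets phage replicate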); conditions: E. coli V3065 expressing H. pylori AddAB, at 11.9 µM, active compounds read high, T4 phage with gene 2 nonsense mutations
# [7] = reduced OD of phage-infected RecBCD+ V66 E. coli – absorbance, mutant T4 phage, counter-screen for AddAB inhibitor project (AID 488955;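 active = mean inhibition above the mean of solvent-only control wells plus 3 SD, cut at about 4% in these data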;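 note: optical density read after an 18 h incubation at 37 °C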); conditions: OD growth, at 11.9 µM, active compounds read high
# [8] = bacterial growth inhibitors – absorbance, counter-screen for AddAB inhibitor project, confirmation (AID 488956; in the data active = inhibition above about 25%); conditions: bacterial viability, absorbance (AddAB counterscreen); at 11.9 µM; active compounds read high
# [9] = target: Nuclear receptor coactivator 3 (Homo sapiens) (UniProt Q9Y6Q9); assay: NCOA3 GAL4-fusion reporter inhibition – cell-based, luminescence, quadruplicate, confirmation (AID 588792;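 active = mean inhibition over 43.08%, the solvent-only control mean plus 3 SD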;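 note: 0% = DMSO treated cells and 100% = gossypol at 36 µM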); conditions: HEK293 GAL4-SRC3 luciferase reporter, at 3.6 µM, active compounds read high
# [10] = system: transactivating tegument protein VP16 (Human herpesvirus 1), Gal4-VP16 luciferase reporter; assay: repression of VP16-driven luciferase reporter – cell-based, luminescence, high throughput, counter-screen for SRC3 inhibitor project (AID 588794); conditions: mammalian cells, at 3.6 µM, active compounds read high
# [11] = target: Nuclear receptor coactivator 1 (Homo sapiens) (UniProt Q15788); assay: NCOA1 GAL4-fusion reporter inhibition – cell-based, luminescence, quadruplicate, confirmation (AID 588820;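 active = mean inhibition above 46.68%, the untreated control wells mean plus 3 SD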;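 note: 0% = DMSO wells and 100% = gossypol 36 µM treated wells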); conditions: HEK293 GAL4-SRC1 luciferase reporter, at 3.6 µM, active compounds read high
# [12] = repression of VP16-driven luciferase reporter – cell-based, luminescence, high throughput, counter-screen for SRC1 inhibitor project (AID 588824; in the data active = inhibition above about 25%); conditions: cell-based VP16 transactivation luciferase luminescence; at 3.6 µM; active compounds read high
# [13] = target: Photoreceptor-specific nuclear receptor (Homo sapiens) (UniProt Q9Y5X4); assay: retest of NR2E3-NCOR disrupting agonists – cell-based, luminescence, CHO-S two-hybrid, confirmation (AID 624378;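 active = average inhibition above a cutoff equal to the mean inhibition of all tested compounds plus one SD, cut at about 70% in these data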;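 note: 0% = DMSO in NR2E3 cells and 100% = DMSO in cells lacking NR2E3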); conditions: CHO-S mammalian two-hybrid NR2E3-NCOR, luciferase luminescence; at 3.98 µM; active compounds read high
# Sequence of Photoreceptor-specific nuclear receptor (Homo sapiens) (Q9Y5X4 whole entry, looked up): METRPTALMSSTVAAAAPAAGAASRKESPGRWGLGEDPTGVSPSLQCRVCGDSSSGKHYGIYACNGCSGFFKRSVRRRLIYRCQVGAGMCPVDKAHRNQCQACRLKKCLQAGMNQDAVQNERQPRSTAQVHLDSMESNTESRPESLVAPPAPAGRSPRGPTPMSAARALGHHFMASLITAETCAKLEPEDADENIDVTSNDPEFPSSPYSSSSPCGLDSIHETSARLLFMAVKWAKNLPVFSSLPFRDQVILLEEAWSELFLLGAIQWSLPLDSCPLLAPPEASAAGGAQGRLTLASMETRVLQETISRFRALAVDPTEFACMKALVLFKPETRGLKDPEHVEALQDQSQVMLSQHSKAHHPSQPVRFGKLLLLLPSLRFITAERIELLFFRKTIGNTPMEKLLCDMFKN
# [14] = nonselective effects on VP16 transactivation – cell-based, luminescence, CHO-S, high throughput, counter-screen for NR2E3 agonist project, confirmation (AID 624379;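 active = mean inhibition above a cutoff equal to the average over all tested compounds plus one standard deviation, cut at about 70% in these data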;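 note: 0% = DMSO with VP16-transfected cells and 100% = DMSO with cells lacking VP16; higher means less reporter light so more repression of VP16 activity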); conditions: CHO-S GAL4-VP16 luciferase reporter, at 3.98 µM, active compounds read high
# [15] = StAR promoter reporter inhibitors, counter-screen for LRH-1 inverse agonist project, cell-based, luminescence, high throughput (AID 651611; in the data active = inhibition above about 28%); conditions: StAR promoter luciferase reporter counterscreen, at 3.6 µM, active compounds read high
# [16] = target: Nuclear receptor subfamily 5 group A member 2 (Homo sapiens) (UniProt O00482); assay: NR5A2 activity suppression in reporter cells – cell-based, luminescence, confirmation (AID 651613; in the data active = inhibition above about 42%;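 note: HEK293T cells co-transfected with LRH-1 and StAR promoter luciferase reporter; 0% = vehicle wells and 100% = parental cells lacking receptor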); conditions: cell-based LRH-1 luciferase reporter, inverse agonism; at 3.6 µM; active compounds read high
# [17] = target: Steroidogenic factor 1 (Homo sapiens) (UniProt Q13285); assay: inverse agonism at SF1 nuclear receptor – cell-based, luminescence, high throughput, counter-screen for LRH-1 inverse agonist project (AID 651614; in the data active = inhibition above about 44%;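 note: cells cotransfected with StAR promoter reporter and SF1 expression vector; 0% = vehicle on cells with receptor and 100% = vehicle on cells lacking receptor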); conditions: cell-based SF1 luciferase reporter, at 3.6 µM, active compounds read high
# [18] = compounds suppressing VP16-driven luciferase signal – cell-based, luminescence, high throughput, counter-screen for LRH-1 inverse agonist project (AID 651615; in the data active = inhibition above about 33%); conditions: Gal4-VP16 luciferase reporter cells, at 3.6 µM, active compounds read high
# [19] = reduced OD of V66 E. coli with T4 gene 2 phage – absorbance, RecBCD inhibitor project, confirmation (AID 651982;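 active = mean inhibition over triplicates exceeding the hit threshold derived in the original primary screen, cut at about 11% in these data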); conditions: E. coli V66 + T4 2- phage, growth OD; at 11.9 µM; active compounds read high
# [20] = bacterial growth inhibition – absorbance, high throughput, counter-screen for RecBCD inhibitor project (AID 651983; in the data active = inhibition above about 20%;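 note: E. coli strain V66 grown with compound alone and no phage infection; 0% = bacteria with DMSO vehicle only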); conditions: E. coli viability, absorbance (OD) growth; at 11.9 µM; active compounds read high
# [21] = reduced optical density, T4-challenged addAB+ bacteria – absorbance, E. coli V3065, T4 phage, counter-screen for RecBCD inhibitor project, confirmation (AID 651984;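 active = mean inhibition above the solvent-only control wells' mean plus 3 SD, cut at about 22% in these data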;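 note: higher means less bacterial growth from phage killing when AddAB is blocked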); conditions: E. coli expressing H. pylori AddAB + T4 phage, OD growth; at 11.9 µM; active compounds read high; gene 2 mutant T4, recBCD-deleted host
# [22] = VP16-driven transactivation reporter suppression – cell-based, luminescence, HEK293, counter-screen for COUP-TFII antagonist project (AID 687007; in the data active = inhibition above about 13%); conditions: HEK293 Gal4-VP16 luciferase reporter, at 8.5 µM, active compounds read high
# [23] = target: COUP transcription factor 2 (Homo sapiens) (UniProt P24468); assay: retest of COUP-TFII reporter suppressors – cell-based, luciferase reporter, HEK293, triplicate, confirmation (AID 687008;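 active = mean inhibition over three repeats above a set limit taken from the earlier primary screen, cut at about 38% in these data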;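 note: 100% = cells given the luciferase reporter alone without the COUP-TF2 vector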); conditions: HEK293 NGFI-A luciferase reporter, luminescence; at 8.5 µM; active compounds read high
# [24] = system: Fam108b (Abhd17b) serine hydrolase [Mus musculus]; assay: inhibition of Fam108b (Abhd17b) hydrolase – biochemical, fluorescence polarization, triplicate, counter-screen for RBBP9 inhibitor project, confirmation (AID 1978;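 active = inhibition above a limit from the primary screen, the mean over all compounds plus 3 SD, cut at about 19% in these data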;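 note: 0% = median of active Fam108b wells and 100% = catalytically dead S170A mutant; inhibitors free the probe so polarization falls as inhibition rises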); conditions: recombinant Fam108b, FP-Rh probe fluorescence polarization; at 9.51 µM; active compounds read high
# [25] = target: Bcl-2-like protein 1 (Homo sapiens) (UniProt Q07817); assay: Bcl-xL BH3-peptide displacement, hit confirmation – biochemical, fluorescence polarization, counter-screen for MCL1 inhibitor project (AID 2166;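 active = inhibition above a cutoff equal to the mean inhibition of all tested compounds plus 3 SD, cut at about 30% in these data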); conditions: GST-Bcl-xL / FITC-Bim BH3 peptide FP binding; at 10.9 µM; active compounds read high
# Sequence of Bcl-2-like protein 1 (Homo sapiens) (Q07817 whole entry, looked up): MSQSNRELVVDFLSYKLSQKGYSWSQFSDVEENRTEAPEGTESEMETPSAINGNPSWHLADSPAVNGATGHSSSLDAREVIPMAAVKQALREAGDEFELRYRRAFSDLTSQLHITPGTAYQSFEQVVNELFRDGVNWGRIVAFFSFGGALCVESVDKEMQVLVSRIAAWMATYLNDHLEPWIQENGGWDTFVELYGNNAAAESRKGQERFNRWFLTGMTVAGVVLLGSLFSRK
# [26] = target: Induced myeloid leukemia cell differentiation protein Mcl-1 (Homo sapiens) (UniProt Q07820); assay: MCL1-BIM peptide interaction disruptors – biochemical, fluorescence polarization, triplicate, confirmation (AID 2168;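 active = inhibition above the average of all tested compounds plus 3 SD, cut at about 40% in these data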;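 note: 0% = DMSO wells and 100% = unlabeled Bim-BH3 control peptide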); conditions: GST-MCL1 / FITC-Bim-BH3 fluorescence polarization; at 10.9 µM; active compounds read high
# [27] = target: Photoreceptor-specific nuclear receptor (Homo sapiens) (UniProt Q9Y5X4); assay: corepressor-releasing ligands of human NR2E3 – biochemical, TR-FRET, confirmation (AID 2379; in the data active = activation above about 20%); conditions: cell-free NR2E3 corepressor release, 5 h, at 3.98 µM, active compounds read high
# [28] = target: Peroxisome proliferator-activated receptor gamma (Homo sapiens) + Nuclear receptor corepressor 2 (Homo sapiens) (UniProt P37231+Q9Y618); assay: agonists of PPARg-NCOR2 corepressor interaction, counter-screen for NR2E3 agonist project, biochemical, TR-FRET (AID 504787; in the data active = inhibition above about 20%;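 note: 0% = DMSO vehicle and 100% = wells without protein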); conditions: TR-FRET PPARg-NCOR2 coregulator interaction, at 3.98 µM, active compounds read high
# Sequence of Peroxisome proliferator-activated receptor gamma (Homo sapiens) + Nuclear receptor corepressor 2 (Homo sapiens) (P37231 whole entry, looked up): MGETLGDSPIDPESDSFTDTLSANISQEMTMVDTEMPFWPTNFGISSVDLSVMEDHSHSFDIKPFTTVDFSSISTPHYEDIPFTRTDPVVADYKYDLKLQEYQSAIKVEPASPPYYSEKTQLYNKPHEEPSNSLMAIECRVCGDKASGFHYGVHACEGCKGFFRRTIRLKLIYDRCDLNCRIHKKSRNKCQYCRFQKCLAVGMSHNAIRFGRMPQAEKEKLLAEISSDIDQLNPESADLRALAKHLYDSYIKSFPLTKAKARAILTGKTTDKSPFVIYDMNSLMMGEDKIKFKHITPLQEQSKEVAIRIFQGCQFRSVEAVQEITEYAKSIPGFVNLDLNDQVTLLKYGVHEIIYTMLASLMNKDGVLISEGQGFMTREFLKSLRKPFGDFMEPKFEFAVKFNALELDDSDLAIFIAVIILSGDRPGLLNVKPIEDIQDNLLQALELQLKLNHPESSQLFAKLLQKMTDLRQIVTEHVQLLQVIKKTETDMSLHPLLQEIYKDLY
# Sequence of Peroxisome proliferator-activated receptor gamma (Homo sapiens) + Nuclear receptor corepressor 2 (Homo sapiens) (Q9Y618 whole entry, looked up): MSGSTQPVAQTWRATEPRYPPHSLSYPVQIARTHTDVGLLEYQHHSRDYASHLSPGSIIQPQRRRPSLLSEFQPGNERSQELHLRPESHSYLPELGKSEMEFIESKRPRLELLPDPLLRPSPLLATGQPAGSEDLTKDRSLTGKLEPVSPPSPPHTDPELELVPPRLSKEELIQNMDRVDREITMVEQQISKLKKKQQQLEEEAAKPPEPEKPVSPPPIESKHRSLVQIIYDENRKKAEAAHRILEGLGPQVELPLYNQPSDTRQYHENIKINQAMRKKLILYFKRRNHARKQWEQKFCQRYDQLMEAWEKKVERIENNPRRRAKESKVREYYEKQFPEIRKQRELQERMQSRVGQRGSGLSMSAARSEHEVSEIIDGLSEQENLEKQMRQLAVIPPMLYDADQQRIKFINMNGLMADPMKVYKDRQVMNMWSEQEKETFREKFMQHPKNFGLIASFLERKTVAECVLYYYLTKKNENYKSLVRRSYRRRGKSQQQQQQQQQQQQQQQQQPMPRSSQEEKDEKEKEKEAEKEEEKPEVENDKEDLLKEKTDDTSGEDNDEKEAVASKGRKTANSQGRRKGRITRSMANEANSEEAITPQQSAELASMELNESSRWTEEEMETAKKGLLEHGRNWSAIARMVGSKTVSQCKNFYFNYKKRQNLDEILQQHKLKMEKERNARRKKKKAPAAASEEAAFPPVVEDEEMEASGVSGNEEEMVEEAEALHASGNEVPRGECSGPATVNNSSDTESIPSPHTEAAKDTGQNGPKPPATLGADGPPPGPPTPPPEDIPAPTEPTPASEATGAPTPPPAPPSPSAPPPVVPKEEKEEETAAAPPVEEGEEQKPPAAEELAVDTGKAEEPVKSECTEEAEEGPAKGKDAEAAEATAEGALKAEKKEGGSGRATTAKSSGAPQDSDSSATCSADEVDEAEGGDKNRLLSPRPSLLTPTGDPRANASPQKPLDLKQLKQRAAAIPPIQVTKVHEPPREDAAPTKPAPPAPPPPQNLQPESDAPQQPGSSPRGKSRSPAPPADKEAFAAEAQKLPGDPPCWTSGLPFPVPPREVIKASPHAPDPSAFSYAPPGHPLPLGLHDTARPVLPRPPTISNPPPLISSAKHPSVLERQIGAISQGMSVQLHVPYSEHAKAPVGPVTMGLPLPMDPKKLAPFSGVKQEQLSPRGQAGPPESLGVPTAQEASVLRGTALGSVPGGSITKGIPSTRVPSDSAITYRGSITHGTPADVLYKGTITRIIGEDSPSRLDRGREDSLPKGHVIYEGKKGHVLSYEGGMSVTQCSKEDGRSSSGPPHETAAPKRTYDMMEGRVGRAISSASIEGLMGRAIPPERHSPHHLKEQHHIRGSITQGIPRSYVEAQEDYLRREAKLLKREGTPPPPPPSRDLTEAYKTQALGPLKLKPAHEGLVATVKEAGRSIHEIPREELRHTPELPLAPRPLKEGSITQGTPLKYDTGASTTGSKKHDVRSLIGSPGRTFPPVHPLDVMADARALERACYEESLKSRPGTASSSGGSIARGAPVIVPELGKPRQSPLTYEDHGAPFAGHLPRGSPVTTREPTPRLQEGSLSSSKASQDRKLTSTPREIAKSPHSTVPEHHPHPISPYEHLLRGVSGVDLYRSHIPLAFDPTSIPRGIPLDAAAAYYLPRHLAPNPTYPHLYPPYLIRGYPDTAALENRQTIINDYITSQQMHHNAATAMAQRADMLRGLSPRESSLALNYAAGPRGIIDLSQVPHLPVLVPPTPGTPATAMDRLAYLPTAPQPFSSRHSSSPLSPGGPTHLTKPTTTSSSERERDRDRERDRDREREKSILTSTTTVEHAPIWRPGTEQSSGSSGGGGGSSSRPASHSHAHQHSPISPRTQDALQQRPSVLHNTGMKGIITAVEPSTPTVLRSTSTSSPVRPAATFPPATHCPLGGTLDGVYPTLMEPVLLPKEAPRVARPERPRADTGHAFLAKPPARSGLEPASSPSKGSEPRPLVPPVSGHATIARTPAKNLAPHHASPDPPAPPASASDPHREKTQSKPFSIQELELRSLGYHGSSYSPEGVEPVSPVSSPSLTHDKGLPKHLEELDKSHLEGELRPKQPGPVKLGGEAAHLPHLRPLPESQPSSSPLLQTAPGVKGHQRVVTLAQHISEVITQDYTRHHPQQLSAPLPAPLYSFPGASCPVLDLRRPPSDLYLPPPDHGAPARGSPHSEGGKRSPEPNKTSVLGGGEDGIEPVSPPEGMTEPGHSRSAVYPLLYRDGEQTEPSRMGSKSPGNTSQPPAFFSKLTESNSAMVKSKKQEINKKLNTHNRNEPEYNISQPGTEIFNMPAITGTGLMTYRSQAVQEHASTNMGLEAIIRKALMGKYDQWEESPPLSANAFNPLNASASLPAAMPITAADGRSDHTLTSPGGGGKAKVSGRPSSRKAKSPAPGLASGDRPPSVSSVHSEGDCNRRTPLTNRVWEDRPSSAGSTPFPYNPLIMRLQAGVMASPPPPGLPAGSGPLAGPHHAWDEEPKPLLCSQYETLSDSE
# [29] = target: Protein-arginine deiminase type-4 (Homo sapiens) (UniProt Q9UM07); assay: protein arginine deiminase 4 blockade, retest – biochemical, fluorescence polarization, confirmation (AID 488796;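 active = mean inhibition across replicates above the hit cutoff set by the earlier primary screen, cut at about 15% in these data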;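 note: inhibitors block active-site labeling by the probe so polarization falls; 0% = PAD4 with probe and DMSO and 100% = probe without PAD4 enzyme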); conditions: recombinant PAD4, RCA probe fluorescence polarization; at 6.36 µM; active compounds read high
# [30] = target: Serine protease HTRA1 (Homo sapiens) (UniProt Q92743); assay: confirming inhibition of human HTRA1 – biochemical, fluorescence polarization, confirmation (AID 540248;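 active = mean inhibition over three repeats above a set limit taken from the earlier primary screen, cut at about 37% in these data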;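 note: 0% = HTRA1 with DMSO and 100% = wells lacking HTRA1; inhibitors block probe binding so polarization drops and inhibition rises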); conditions: recombinant HTRA1, FP-rhodamine activity-based probe, at 5.96 µM, active compounds read high
# [31] = target: (Lyso)-N-acylphosphatidylethanolamine lipase (Mus musculus) (UniProt Q8VD66); assay: mouse ABHD4 hydrolase blockers, triplicate – biochemical, fluorescence polarization, confirmation (AID 720658;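 active = mean inhibition across replicates above the hit cutoff set in the primary screen, cut at about 30% in these data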;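 note: 0% = wild-type ABHD4 with DMSO and 100% = catalytically dead S159A mutant with DMSO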); conditions: purified mABHD4, FP-Rh probe fluorescence polarization; at 8.92 µM; active compounds read high
# [32] = target: Oxysterols receptor LXR-beta (Homo sapiens) (UniProt P55055); assay: nonspecific reporter activation via LXR – cell-based, luminescence, HEK293, H. contortus campaign, counter-screen for hcDAF-12 agonist project, confirmation (AID 743027;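 active = mean percent activation of the reporter above a cutoff set as the average over tested compounds plus their standard deviation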); conditions: HEK293 Gal4-LXR tk-luc reporter, 24 h, at 6.8 µM, active compounds read high, normalized: DMSO 0%, positive control 100%
# [33] = system: Nuclear hormone receptor DAF-12 (Haemonchus contortus); assay: hcDAF-12 luciferase reporter activation, retest – cell-based, luminescence, HEK293, lit1-tk-luc, triplicate, confirmation (AID 743032;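 active = mean activation across triplicate tests above the threshold derived from the earlier primary screen, cut at about 5.5% in these data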;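 note: 0% = DMSO only wells and 100% = 3 µM Δ7-dafachronic acid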); conditions: HEK293 hcDAF-12 lit1-tk-luc reporter, at 6.8 µM, active compounds read high, % of Δ7-dafachronic acid response
# [34] = suppression of KLF5 promoter-driven luciferase – DLD-1 cells, luminescence, confirmation (AID 1834;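 active = inhibition above a set limit taken from the earlier primary screen, cut at about 63% in these data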;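 note: 0% = DMSO wells and 100% = LY294002 at 200 µM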); conditions: DLD-1 KLF5 promoter firefly luciferase reporter, at 4 µM, active compounds read high
# [35] = IEC-6 intestinal cell killing – luminescence, triplicate, cytotoxicity control for KLF5 inhibitor project (AID 1905; in the data active = inhibition above about 23%;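 note: cells exposed to compounds for 48 hours before viability read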); conditions: IEC-6 rat intestinal cells, viability luminescence; at 4 µM; active compounds read high
# [36] = target: Sphingosine 1-phosphate receptor 4 (Homo sapiens) (UniProt O95977); assay: blockers of human S1P4 signalling – cell-based, confirmation (AID 1524); conditions: S1P4-expressing cell line, antagonist mode, reporter read-out; at 4.98 µM; active compounds read high
# [37] = target: Sphingosine 1-phosphate receptor 1 (Homo sapiens) (UniProt P21453); assay: blockade of human S1P1 receptor – cell-based, counter-screen for S1P4 antagonist project (AID 1564; in the data active = inhibition above about 40%;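 note: receptor stimulated with S1P near its EC80; 0% = agonist stimulated wells and 100% = vehicle only wells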); conditions: cell-based S1P1 antagonist counterscreen, at 4.98 µM, active compounds read high
# [38] = target: Receptor-interacting serine/threonine-protein kinase 2 (Homo sapiens) (UniProt O43353); assay: inhibitors of RIPK2 association with NOD2 – fluorescence, CHO cells, BLA complementation, triplicate, confirmation (AID 624370;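 active = mean inhibition across replicates above a set limit taken from the earlier primary screen, cut at about 21% in these data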;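 note: 0% = DMSO-only wells and the high end = clavulanate BLA-blocked wells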); conditions: CCF4 FRET, at 4.98 µM, active compounds read high
# Sequence of Receptor-interacting serine/threonine-protein kinase 2 (Homo sapiens) (O43353 whole entry, looked up): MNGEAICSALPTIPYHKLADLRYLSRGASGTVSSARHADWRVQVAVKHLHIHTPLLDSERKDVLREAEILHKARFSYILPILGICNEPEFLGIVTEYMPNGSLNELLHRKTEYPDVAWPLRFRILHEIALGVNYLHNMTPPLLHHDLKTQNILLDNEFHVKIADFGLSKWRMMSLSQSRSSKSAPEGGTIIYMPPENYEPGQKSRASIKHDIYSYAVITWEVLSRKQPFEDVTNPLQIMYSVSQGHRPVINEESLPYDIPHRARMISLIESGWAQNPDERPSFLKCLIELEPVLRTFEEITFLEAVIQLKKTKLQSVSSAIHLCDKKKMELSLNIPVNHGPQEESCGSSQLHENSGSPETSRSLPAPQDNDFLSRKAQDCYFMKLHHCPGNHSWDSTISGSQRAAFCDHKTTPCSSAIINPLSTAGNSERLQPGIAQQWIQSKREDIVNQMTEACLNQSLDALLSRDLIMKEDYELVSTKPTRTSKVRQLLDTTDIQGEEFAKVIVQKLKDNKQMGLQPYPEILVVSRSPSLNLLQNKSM
# [39] = BLA reporter readout interference – cell-based, CHO-K1 CMV-bla, CCF4 FRET, fluorescence, artefact control for NOD2-RIPK2 interaction inhibitor project, confirmation (AID 624371;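 active = mean inhibition above the low-control mean inhibition plus three low-control SD, cut at about 11% in these data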;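 note: 0% = DMSO only wells and 100% = clavulanate high control wells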); conditions: CCF4 FRET ratio, counterscreen, at 4.98 µM, active compounds read high
smiles,measurement,setting,value
O=C(CC(O)(C(F)(F)F)C(F)(F)F)Nc1ccc(Cl)c(Cl)c1,activation,[1],17%
same,activation,[2],-22.8%
same,activation,[3],-13.7%
same,inhibition,[4],-7.55%
same,activation,[5],11.5% (active)
same,inhibition,[6],16.9% (active)
same,inhibition,[7],21.6% (active)
same,inhibition,[8],16.9%
same,inhibition,[9],58.7% (active)
same,inhibition,[10],65.2% (active)
same,inhibition,[11],46.4%
same,inhibition,[12],74.2% (active)
same,inhibition,[13],99.8% (active)
same,inhibition,[14],89.7% (active)
same,inhibition,[15],74.3% (active)
same,inhibition,[16],102% (active)
same,inhibition,[17],90.4% (active)
same,inhibition,[18],88.5% (active)
same,inhibition,[19],16.8% (active)
same,inhibition,[20],20.4% (active)
same,inhibition,[21],22.1% (active)
same,inhibition,[22],20.4% (active)
same,inhibition,[23],62.1% (active)
CSc1c(SCc2ccccc2)cnn(Cc2ccccc2)c1=O,inhibition,[24],0.05%
same,inhibition,[25],-5.91%
same,inhibition,[26],-3.67%
O=C(Oc1ccccc1)Oc1ccc2c(c1)oc(=O)c1ccccc12,activation (reported as inhibition),[27],1.72%
same,inhibition,[28],6.42%
CC(=O)c1sc2nc(SCC(=O)N3CCCCC3)[nH]c(=O)c2c1C,activation (reported as inhibition),[27],17.4%
same,inhibition,[28],21.1% (active)
Nc1ccc(Nc2ccccc2)cc1,inhibition,[29],6.93%
same,inhibition,[30],54.5% (active)
same,inhibition,[31],36.4% (active)
CC(=O)n1c(C=Nc2ccccc2)c(O)c2ccccc21,activation,[32],0.1%
same,activation,[33],4.63%
CCOC(=O)c1sc(NC(=O)c2sc(C)nc2C)nc1C,inhibition,[34],69.3% (active)
same,inhibition,[35],2.65%
CCNC(=O)CCc1nc(-c2ccc(C(C)(C)C)cc2)no1,inhibition,[34],56%
same,inhibition,[35],-2.69%
same,inhibition,[13],73.5% (active)
same,inhibition,[14],77.8% (active)
CC1CC(C)CN(S(=O)(=O)c2cccc(C(=O)N3C(=O)c4cccc(N)c4C3=O)c2)C1 (stereo unspecified),inhibition,[36],32.3% (active)
same,inhibition,[37],8.25%
same,inhibition,[38],34.1% (active)
same,inhibition,[39],33.2% (active)
COc1ccc2nc(NC(=O)NC3CCCCC3)sc2c1,activation,[1],40.8% (active)
same,activation,[2],66.1% (active)
same,activation,[3],72.5% (active)
same,inhibition,[4],56.1% (active)
same,activation,[5],53.9% (active)
CCOc1ccccc1NC(=O)Cn1nnc(C(=O)NCc2cccs2)c1N,inhibition,[34],83.1% (active)
same,inhibition,[35],58.1% (active)
O=C(/C=C/c1ccc(Cl)c([N+](=O)[O-])c1)c1ccc(O)cc1,inhibition,[36],102% (active)
same,inhibition,[37],14.6%
same,inhibition,[38],31.7% (active)
same,inhibition,[39],-1.48%
